# Compounds with a hit are over-represented: about 0.93% of the library has one in this group of screens.
# IL1B NFkB pot = enhancers of NFkB p65 translocation in HUVEC – imaging, IL-1B stimulus, high-content imaging, primary screen; HUVEC IL-1B NFkB p65 nuclear translocation imaging; activation, % at 2 µM; actives 0.3% (n = 94,000);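 active = activation above 40%, about the mean plus 3 SD, also judged a hit on visual image review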;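 also: percent activation is computed from the nuclear over cytoplasmic p65 intensity ratio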
# HUVEC tox IL1B = cytotoxicity in IL-1B stimulated HUVEC, primary screen, cytotoxicity control for IL-1B NFkB translocation project, imaging, Hoechst nuclear count, IL-1B stimulus; actives 0.41% (n = 94,000); HUVEC cell count loss; cell count reduction, % at 2 µM;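 active = cell count reduction more than 3 SD above the screen-wide mean, cut at about 70% in these data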;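 also: normalized per plate to untreated control cells as the no-loss baseline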
# HUVEC tox TNFa = cytotoxicity in TNFa-stimulated HUVEC, primary screen, cytotoxicity control for VCAM1 expression modulator project, imaging, Hoechst nuclei count | HUVEC TNFalpha-stimulated, Hoechst cell count | actives 0.17% (n = 93,000) | AID 848, 2007 | cell count reduction, % at 2 µM;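 active = cell count reduction exceeding the screen mean by over 5 SD, scaled to untreated wells per plate, cut at about 78% in these data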;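 also: cells counted after 24 h of TNF alpha exposure following the 1 h pretreatment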
# IL1B NFkB inh = inhibitors of IL-1B driven NFkB p65 nuclear import, primary screen, imaging, HUVEC, IL-1B stimulus, high-content imaging | inhibition, % at 2 µM | HUVEC IL-1B NFkB p65 nuclear translocation imaging | AID 796, 2007 | actives 0.43% (n = 94,000);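 active = inhibition above about 30% together with a positive call from visual inspection of the well image, limit read from the data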;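 also: nuclear over cytoplasmic p65 intensity ratio measured by imaging; 0% = IL-1B stimulated DMSO wells and 100% = unstimulated DMSO wells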
# Phagocytosis inh = inhibitors of macrophage phagocytosis, primary screen, imaging, J774A.1 cells, IgG beads | J774A.1 macrophage IgG-bead phagocytosis | actives 0.07% (n = 110,000) | AID 1029, 2008 | inhibition, % at 5 µM;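 active = inhibition above the mean of the plate negative controls plus 5 SD, cut at about 13% in these data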;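 also: phagocytic index as fraction of beads internalized from green versus red external bead signal; plate controls were DMSO negative control for no effect and cytochalasin-D positive control for full effect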
# The depositor's hits bear a star; nt = no result given; ! = not confirmed by another sample; [ ] = another dose, or the depositor's remark.
SMILES,IL1B NFkB pot,HUVEC tox IL1B,HUVEC tox TNFa,IL1B NFkB inh,Phagocytosis inh
NS(=O)(=O)c1ccc(NC(=O)CCc2ccccc2)cc1,-2,-20,-29,2,0
NC(=O)C1(N2CCCCC2)CCN(C(=O)c2cccs2)CC1,40*,8,-32,-40,-1
NNC(=O)c1cccc(COc2ccc3c(c2)CCC3)c1,nt,nt,nt,nt,-3
COc1ccc(OC)c(-c2cc(C(=O)Nc3c(C)nn(Cc4ccccc4C)c3C)no2)c1,-2,-6,6,2,-1
O=C(Nc1ccc2c(c1)OCO2)NC1CCN(Cc2ccccc2)CC1,0,8,-13,0,28*[artifact]
O=C(O)C1C2C=CC(O2)C1C(=O)Nc1ccc(S(=O)(=O)N2CCc3ccccc32)cc1 (stereo not given),-49,3,0,49*,2
CCOc1ccc(N(C(C)C(=O)Nc2ccc(OC)cc2)S(C)(=O)=O)cc1 (stereo not given),0,10,-5,0,0
COC(=O)C1=C(C)n2nnnc2NC1c1ccc(Cl)cc1 (stereo not given),42*,-4,15,-42,-2
Cc1ccc(N2CCN(CC(=O)Nc3c(C(=O)C4CC4)oc4ccccc34)CC2)cc1,-3,18,4,3,1
CCOc1cc(CN2CCCCC2)ccc1OC,-14,4,0,14,0
CCc1ccc(NC(=O)CCn2c(=O)oc3ccccc32)cc1,8,-2,100*,-8,-4
CSc1ccccc1NS(=O)(=O)c1ccc2c(c1)OCCO2,-27,70*,2,27,-1
Cc1[nH]n(-c2ncc(-c3ccccc3)s2)c(=O)c1C(c1ccc(Cl)cc1)C(C#N)C#N (stereo not given),nt,nt,nt,nt,-8
COc1ccc(/C=N/N2CCOCC2)cc1COc1ccc(Cl)cc1,nt,nt,nt,nt,3
C=CCNC(=S)N1CCN(CCN=CC2=C(O)CC(c3ccco3)CC2=O)CC1 (stereo not given),-54,93*,-10,54*,-1
Cc1ccc2cc3c(N)[nH]nc3nc2c1,nt,nt,nt,nt,-4
O=C(NCC1CCCO1)c1ccc(C(=O)NCC2CCCO2)cc1 (stereo not given),15,-17,nt,-15,-1
Cc1ccc(N2CC(C(=O)NCc3cccs3)CC2=O)cc1C (stereo not given),4,-17,-10,-4,nt
Cc1ccc2c(C)ccc(O)c2n1,-1,76*,-18,1,0
O=C(Nc1ccc2c(c1)OCO2)c1cccc(F)c1,-12,90*,13,12,2
Cc1ccc(C)c(/C(O)=C2\C(=O)C(=O)N(CCCN3CCOCC3)C2c2cccnc2)c1 (stereo not given),9,-5,-20,-9,1
O=c1c2c3c(sc2nc2sc(C4CC4)nn12)CCCC3,-88,78*,-10,88*,-1
CSc1nc(N)nc(SCC(=O)CC(=O)OC(C)C)c1C#N,29,18,5,-29,38*[artifact]
COC(=O)C1=C(C)OC(N)=C(C#N)C1c1ccc(OC)c(OC)c1OC (stereo not given),7,-4,-15,-7,0
Cc1ccc(S(=O)(=O)Nc2cc(C(=O)NCCN3CCCC3)ccc2N2CCCCC2)cc1,25,16,88*,-25,nt
SMILES,IL1B NFkB pot,HUVEC tox IL1B,HUVEC tox TNFa,IL1B NFkB inh,Phagocytosis inh
COc1ccc(CN2CCCCC2C(=O)Nc2ccc(OC)c(OC)c2)cc1OC (stereo not given),3,-25,-12,-4,-2
COc1ccc(NC(=O)C2CCCCN2N)cc1OC (stereo not given),41*,-38,-15,-41,nt
Cc1ccc(Nc2nc(-c3c(C)nc4ncccn34)cs2)cc1,-24,36,40,24,nt
O=c1ccccn1CCOc1ccccc1Cl,nt,nt,nt,nt,-2
O=C(CC(=O)c1ccccc1)Nc1cc(C(F)(F)F)ccc1Cl,nt,nt,nt,nt,-11
CCOC(=O)c1[nH]c(C)c(C(=O)C(C)C)c1C,nt,nt,-10,nt,0
Cc1nc(S(=O)(=O)N(C)Cc2ccccc2)c(C#N)c(C)c1Cl,-31,-8,92*,31*,nt
COc1ccccc1N1CCN(C(CNC(=O)c2ccco2)c2cccnc2)CC1 (stereo not given),5,-48,-24,-5,-1
COc1ccc(NC(=O)C2CCN(S(C)(=O)=O)CC2)cc1,-43,-130,-39,42*,2
CCOc1ccc(C=O)cc1CN1CCCCC1,-6,-16,84*,6,0
CCC(=O)N1CCN(c2nc3ccccc3s2)CC1,-37,19,-4,37*,0
O=S(=O)(NCc1cccnc1)c1cc(Cl)ccc1Cl,6,-4,-22,-6,0
C=CCC(NCc1ccco1)c1ccc(OC)cc1OC (stereo not given),-58,-2,-12,58*,-1
N#Cc1c(-c2cccs2)nc(SCC(=O)c2cccs2)[nH]c1=O,nt,nt,-9,nt,nt
CCc1nc2oc3ccccc3c(=O)c2c(=O)n1CCOC,30,-4,97*,-30,-1
Cc1nc2ccc(NC(=O)c3cc(S(=O)(=O)N4CCOCC4)ccc3C)cc2s1,8,7,-28,-8,-1
COCCNC(=O)C(OC(=O)c1cc2oc(C)cc2n1C)C(C)C (stereo not given),15,11,-7,-15,nt
CC(=O)NCCn1c(SCc2ccc(C)cc2C)nc2ccccc2c1=O,-5,-2,-1,5,-2
Cc1ccc2nc(NC(=O)CNS(=O)(=O)c3ccc(Br)s3)sc2c1,-5,-15,-12,5,-1
COCc1[nH]nc2c1C(c1ccccc1Cl)C(C#N)=C(N)O2 (stereo not given),-12,88*,-3,12,0
COc1cc(S(=O)(=O)N2CCOCC2)ccc1NC(=O)COC(=O)CC12CC3CC(CC(C3)C1)C2,12,2,-7,-12,0
Cc1ccc(C(=O)OCn2ncc(Cl)c(Cl)c2=O)cc1,-79,20,5,79*,nt
CCc1c(C)nc2c(OC)cccc2c1SCCC(=O)O,nt,nt,nt,nt,37*[artifact]
O=C1c2ccccc2C(O)(Cc2ccccc2)N1C1CCCCC1 (stereo not given),-37,92*,-19,37*,1
C/C(=N\NC(=O)c1[nH]c2c([N+](=O)[O-])cc(C)cc2c1-c1ccccc1)c1cccnc1,8,-15,-15,-8,-3
Cc1cc(=S)[nH]c2c(C)cccc12,-5,7,-6,5,0
Cc1nnc(SCc2cn3ccsc3n2)n(N)c1=O,11,-1,82*,-11,-1
CC(Oc1ccc(Cl)cc1)C(=O)N/N=C/c1ccsc1 (stereo not given),nt,nt,nt,nt,-2

# Screening results as filed in PubChem BioAssay.
